Sampled rows, rich in hits. Any-hit rate of the full collection: about 28%.
CYP2C9 inh = blocks human cytochrome P450 2C9; P11712; CYP2C9 Supersomes, luciferin-H conversion, luminescence; inhibition, % at 5 µM; actives 20% (n = 96,000); AID 777;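 active = blocking of liver enzyme CYP2C9 beyond about 50% at 5 µM, limit read from the data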
CYP2C19 act = cytochrome P450 2C19 (human) activation; activation factor at 5 µM; 96,000 tested, under 10 active; recombinant CYP2C19, luciferin-H EGE luminescence; hits give high values; 0 = fully inhibited enzyme, 1 = untreated enzyme; P33261; AID 1025;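 active = activation factor of at least 2 at 5 µM in the primary screen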
Target sequence (P33261 whole entry, looked up): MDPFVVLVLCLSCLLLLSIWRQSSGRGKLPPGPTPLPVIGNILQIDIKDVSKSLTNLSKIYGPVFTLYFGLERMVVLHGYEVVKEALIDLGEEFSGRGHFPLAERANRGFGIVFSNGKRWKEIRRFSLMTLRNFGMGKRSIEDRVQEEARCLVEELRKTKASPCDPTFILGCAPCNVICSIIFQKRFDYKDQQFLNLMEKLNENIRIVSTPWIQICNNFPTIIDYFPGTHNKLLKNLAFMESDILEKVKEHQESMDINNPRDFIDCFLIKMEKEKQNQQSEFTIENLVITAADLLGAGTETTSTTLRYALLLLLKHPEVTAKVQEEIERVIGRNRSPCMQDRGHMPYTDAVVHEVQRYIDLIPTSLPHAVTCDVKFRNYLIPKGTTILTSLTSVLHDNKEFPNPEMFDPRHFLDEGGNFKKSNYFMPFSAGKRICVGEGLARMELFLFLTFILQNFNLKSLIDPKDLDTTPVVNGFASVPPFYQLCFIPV
PTK2B oligo ant = Pyk2 (human) oligomerization antagonism; Q14289; actives 0.83% (n = 99,000); z-score (the deposit names both 25 µM and 10 µM); Q293 cells, Pyk2 FERM NanoBiT luminescence; hits give low values;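 active = Z-score of -3 or lower, scaled per plate to the spread of control and sample wells; inactive = z-score above -3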;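 note: negative z-score means lost luminescence so less FERM oligomerization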
CYP2C19 inhib = human CYP2C19 inhibition | P33261 | CYP2C19 Supersomes, luciferin-H EGE luminescence, 30 min | inhibition, % at 5 µM | actives 21% (n = 96,000) | AID 778;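 active = CYP2C19 inhibition above a set limit at 5 µM in the primary screen, cut at about 50% in these data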
CYP2C9 activ = CYP2C9 (human) activation; P11712; recombinant CYP2C9, luciferin-H conversion, luminescence; hits give high values; factor 1 = untreated enzyme, 0 = blocked; activation factor at 5 µM; actives 1.4% (n = 96,000); AID 1024;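 active = activation factor of 2 or more for CYP2C9 at a 5 µM dose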
Each line names hits and unclear results; the compound was inactive in the other large screens.

COc1ccc(N(Cc2ccccc2)C(=O)c2ccccc2[N+](=O)[O-])cc1	CYP2C19 inhib 61
CCC1CCCCN1C(=O)COC(=O)c1ccc(S(=O)(=O)N2CCOCC2)cc1 (stereo not drawn)	none
CC(C)OC(=O)c1cccnc1N1CCN(c2ccc(F)cc2)CC1	CYP2C19 inhib 63
Cc1cccc(C2Nc3ccccc3C(=O)N2c2ccccc2)n1 (stereo not drawn)	CYP2C9 inh 69.5, CYP2C19 inhib 70.8
CC(C)NS(=O)(=O)c1ccc(CCC(=O)Nc2ccc3c(c2)OCO3)cc1	CYP2C9 inh 52
COc1ccccc1Oc1nnnn1-c1ccc(C(N)=O)cc1	none
Cc1ccc(CN(c2ccc(C(=O)NCc3ccc4c(c3)OCO4)cc2)S(C)(=O)=O)cc1	none
CC(Oc1ccccc1)C(=O)Nc1cccc(F)c1 (stereo not drawn)	none
O=C(Cn1nc(C(F)(F)F)c2c1CCCC2)NCc1ccco1	CYP2C19 inhib 55.7, CYP2C9 activ 2.1
Cc1ccc(NC2=NC(c3ccccc3)n3c(nc(C)cc3=O)N2)c(C)c1 (stereo not drawn)	CYP2C19 inhib 83
COc1ccc(NC(=O)CN(C)S(=O)(=O)c2ccc3c(c2)CCC(=O)N3)c(OC)c1	CYP2C19 inhib 55 (no result: PTK2B oligo ant)
O=C(COc1ccc(Cl)cc1Cl)Nc1noc2ccccc12	none
C=CCn1c(C)cc(C(=O)COc2nncc3ccccc23)c1C	CYP2C19 inhib 61, CYP2C9 activ 2
CC1CC(C)CN(CCCNC(=O)C2CCCN(c3nnc(N4CCCC4=O)s3)C2)C1 (stereo not drawn)	none
O=C1N(Cc2ccccc2)CCCC12CCCN(Cc1ccccc1)C2=O	none
COc1ccc(-c2[nH]c(-c3ccccc3)nc2SCC(=O)NCc2ccco2)cc1OC	none (no result: PTK2B oligo ant)
CCn1cc(Br)c(C(=O)N2CCN(c3ccccc3)CC2)n1	CYP2C19 inhib 85, CYP2C9 activ 2.1
O=C(c1ccc(N2C(=O)CCC2=O)cc1)N1CCN(c2ccccc2)CC1	none
CC(=O)N1CCN=C1SCc1c(F)cccc1Cl	none (no result: PTK2B oligo ant)
CN(C)c1ccc(N2CN=C3SCC(=O)N3C2)cc1	none
COc1ccc(-n2nc(C(=O)NCC(=O)NCc3ccc(F)cc3)c3ccccc3c2=O)c(OC)c1	CYP2C9 inh 50.7
CC(C)CNc1c(N)c(=O)oc2ccccc12	none
Cc1ccc(C(C(=O)NC2CCCC2)N(C(=O)CCC(=O)Nc2cc(C)on2)c2ccccc2)cc1 (stereo not drawn)	none (no result: CYP2C9 inh, CYP2C19 act, CYP2C19 inhib, CYP2C9 activ)
Cc1ccc(Nc2cc(-n3nc(C)cc3C)ncn2)c(C)c1	CYP2C19 inhib 54.4
COc1ccccc1OCC(=O)Nc1sc2c(c1C(=O)NCC1CCCO1)CCC2 (stereo not drawn)	CYP2C9 inh 95.9, CYP2C19 inhib 52.1
O=C(NCCc1ccccc1)C1CCN(S(=O)(=O)c2cccc3nsnc23)CC1	CYP2C9 activ 2
Cc1nc(-c2ccccc2)sc1-c1n[nH]c(=S)n1C	none
CC(=O)CSc1nnc(-c2ccncc2)n1C	none
CCOC(=O)c1sc(NC(=O)/C=C/c2cnn(CC)c2C)c(C(=O)OCC)c1C	none
CCOC(=O)c1ccccc1NC(=O)COc1cc(=O)n(CC)c2ccccc12	CYP2C9 inh 81.3, PTK2B oligo ant -4.16, CYP2C19 inhib 80.1
Cc1ccc(NC2=NC(c3ccc(C)cc3)n3c(nc(C)cc3=O)N2)cc1 (stereo not drawn)	CYP2C9 inh 50, CYP2C19 inhib 71
COc1ccc(N2C(=O)CSC2c2ccncc2)cc1 (stereo not drawn)	CYP2C9 inh 58.0
CCOc1ccc(NC(=O)CN2CCN(CC(=O)Nc3ccc(F)cc3)CC2)cc1	none
Cc1ccc(CNC(=O)c2c(C)cc(=O)oc2C)cc1	CYP2C9 inh 51
Cc1nn(C)cc1/C=N/NC(=O)C(C)(C)Oc1ccc(Cl)cc1	none
COc1ccc(NC(=O)c2cccc(OC(F)F)c2)cc1Cl	CYP2C19 inhib 69
COc1cc2c(cc1OC)CN(Cc1ccc(OC)c(C)c1OC)CC2	CYP2C19 inhib 64
COc1ccc(-c2csc(N(CCCN3CCOCC3)C(=O)c3ccco3)n2)cc1	none
CC(=O)Nc1ccc2oc(-c3ccccc3Br)nc2c1	CYP2C9 inh 72.6 (no result: PTK2B oligo ant)
Cc1ccc(C2=C/C(=C/c3cccs3)C(=O)O2)cc1	none (no result: CYP2C9 inh, CYP2C19 act, CYP2C19 inhib, CYP2C9 activ)
COc1ccc(NC(=O)CCN2CCN(S(=O)(=O)c3ccc(C(C)C)cc3)CC2)cc1	CYP2C9 inh 65.9
Cc1csc(=Nc2c(C)n(C)n(-c3ccccc3)c2=O)n1Cc1ccccc1	CYP2C19 inhib 82.0
CCN(CC)CC(C)OC(=O)COc1ccc(OC)cc1 (stereo not drawn)	none (no result: CYP2C9 inh, CYP2C19 act, CYP2C19 inhib, CYP2C9 activ)
CC1(C)CC(=O)C2=C(C1)N(c1ccccc1)C(N)=C(C#N)C2c1ccsc1 (stereo not drawn)	CYP2C9 inh 75, CYP2C19 inhib 68
C/C=C(\C)CN1CCN(c2cc(C)ccc2C)CC1	CYP2C9 inh 54.9, CYP2C19 inhib 82.2
CCC(=O)N1CCN(c2ccccc2NC(=O)c2ccc(OC)c(Cl)c2)CC1	CYP2C9 inh 81.8, CYP2C19 inhib 73.5
COCc1cc(C)nc(OCC(=O)N/N=C/c2cc(C)n(-c3c(C)cccc3C)c2C)c1C#N	CYP2C9 inh 83
CC1(c2ccc(Cl)cc2)NC(=O)N(CC(=O)N2CCCC2)C1=O (stereo not drawn)	none
COc1cc(-c2nc(-c3ccccc3)c(-c3cccs3)[nH]2)cc(OC)c1OC	PTK2B oligo ant -3
Cc1ccc(S(=O)(=O)CCC(=O)NCc2ccco2)cc1	none
Cn1c(O)c(C2=c3ccccc3=NC2=O)sc1=Nc1ccc(Cl)cc1	none (no result: CYP2C9 inh, CYP2C19 act, CYP2C19 inhib, CYP2C9 activ)
O=C(Oc1ccc(-c2cnc3ccccc3n2)cc1)c1cccc([N+](=O)[O-])c1	CYP2C19 inhib 67
COc1ccc(-c2cc(-c3cccs3)c(C#N)c(SCC(=O)NCc3ccccc3)n2)cc1	CYP2C9 inh 53
c1cn(C23CC4CC(CC(C4)C2)C3)cn1	CYP2C9 inh 95.9, CYP2C19 inhib 87.0
COc1ccc(C)cc1S(=O)(=O)N1CCCCC1	none (no result: CYP2C9 inh, CYP2C19 act, CYP2C19 inhib, CYP2C9 activ)
CC(C)n1c(=S)[nH]c2ccccc21	CYP2C9 activ 3
O=C(C1Cc2ccccc2CN1S(=O)(=O)c1cccs1)N1CCCCCC1 (stereo not drawn)	CYP2C19 inhib 82.0
CC(Sc1nncn1C)C(=O)Nc1nnc(-c2ccccc2)s1 (stereo not drawn)	CYP2C9 inh 51.2 (no result: PTK2B oligo ant)
CN(C)c1nc(SCC#N)nc(N(C)C)n1	none (no result: CYP2C9 inh, CYP2C19 act, CYP2C19 inhib, CYP2C9 activ)
O=S1CCCSC1c1cccnc1 (stereo not drawn)	none
O=C(COc1ncnc2sccc12)N1CCc2ccccc2C1	CYP2C19 inhib 59.1
N#Cc1nc(Cc2ccccc2)oc1NCc1ccccc1Cl	CYP2C9 inh 56, CYP2C19 inhib 63
COc1cc(Br)cc2cc(C(=O)OC3CCN(C)CC3)c(=O)oc12	none (no result: CYP2C9 inh, CYP2C19 act, CYP2C19 inhib, CYP2C9 activ)
